The supplement of paper PMC8975748
Where a name gives a salt, the structure may show the parent alone.

system: Saccharomyces cerevisiae BY4741 SeMeCo community; assay: z-score of subpopulation abundance vs DMSO median, subpopulation auxotrophic for U; higher = larger share of this subpopulation than in DMSO controls; settings: 10 µM; 24 h; SM minimal medium; subpopulation (auxotrophy): U
Method: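 Fluorescent four-plasmid SeMeCo (self-establishing metabolically cooperating S. cerevisiae BY4741 community; plasmids pH-mRuby2, pL-mWasabi, pU-eCFP, pM-TagRFP657) was grown 24 h in minimal SM medium with each Selleck FDA-approved drug at 10 µM in 384-well plates. Cells were fixed and imaged by high-content confocal microscopy. For each auxotrophic subpopulation (and the prototroph), a z-score gives the deviation from the DMSO vehicle-control population median.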

Compound | z-score of subpopulation abundance
CCN(CC)CCOC(=O)C(O)(c1ccccc1)c1ccccc1 [Benactyzine hydrochloride] | 1.08
O=c1cccc2n1C[C@@H]1CNC[C@H]2C1 [Cytisine] | -0.25
CC[C@H]1CN2CC[C@]3(C(=O)Nc4ccccc43)[C@@H]2C[C@@H]1/C(=C\OC)C(=O)OC [Rhynchophylline] | 0.63
Cc1cc(O)ccc1Cl [Chlorocresol] | -0.59
O=c1[nH]c2ccccc2n1CCCN1CCC(n2c(=O)[nH]c3cc(Cl)ccc32)CC1 [Domperidone] | 0.4
C=C(C)[C@H]1Cc2c(ccc3c2O[C@@H]2COc4cc(OC)c(OC)cc4[C@@H]2C3=O)O1 [Rotenone (Barbasco)] | -0.02
C[N+]12CCC(CC1)C(OC(=O)C(O)(c1ccccc1)c1ccccc1)C2 (centres undefined) [Clidinium Bromide] | 0.71
COc1ccc(C=O)cc1 [p-Anisaldehyde] | -0.66
CC1(C)SC2C(N)C(=O)N2C1C(=O)O (centres undefined) [6-Aminopenicillanic acid] | 0.1
Cn1cc(C2=C(c3cn(C4CCN(Cc5ccccn5)CC4)c4ccccc34)C(=O)NC2=O)c2ccccc21 | 1.48
CC[N+](C)(CC)CCOC(=O)C(O)(c1ccccc1)c1ccccc1 [Methylbenactyzine Bromide] | -0.09
O=[N+]([O-])C(Br)(CO)CO [Bronopol] | 1.02
CC(=O)OCC1=C(C(=O)O)N2C(=O)C(N)C2SC1 (centres undefined) [7-Aminocephalosporanic acid] | 0.52
CCN(C)C(=O)Oc1cccc([C@H](C)N(C)C)c1 [Rivastigmine] | -0.07
NC(=O)CN1CCCC1=O [Piracetam] | -0.08
CCC1=C[C@H]2CN3CCc4c([nH]c5ccccc45)[C@](C(=O)OC)(C2)[C@H]13 [Catharanthine] | 0.69
CN[C@@H]1[C@@H](O)[C@@H](O[C@@H]2[C@@H](O)[C@H](O[C@H]3O[C@H](CN)CC[C@H]3N)[C@@H](N)C[C@H]2N)OC[C@]1(C)O.CN[C@@H]1[C@@H](O)[C@@H](O[C@@H]2[C@@H](O)[C@H](O[C@H]3O[C@H]([C@@H](C)N)CC[C@H]3N)[C@@H](N)C[C@H]2N)OC[C@]1(C)O.CN[C@@H]1[C@@H](O)[C@@H](O[C@@H]2[C@@H](O)[C@H](O[C@H]3O[C@H]([C@@H](C)NC)CC[C@H]3N)[C@@H](N)C[C@H]2N)OC[C@]1(C)O [Gentamicin Sulfate] | 0.09

Compound | z-score of subpopulation abundance
NCCc1c[nH]c2ccc(O)cc12 [Serotonin HCl] | 0.33
COc1ccc(C(CN(C)C)C2(O)CCCCC2)cc1 (centres undefined) [Venlafaxine HCl] | -0.58
CN(C)C(=O)Oc1ccc[n+](C)c1 [Pyridostigmine Bromide] | 0.29
C=CCN1C[C@H](C(=O)N(CCCN(C)C)C(=O)NCC)C[C@@H]2c3cccc4[nH]cc(c34)C[C@H]21 [Cabergoline] | 1.05
C=CC[C@]1(O)CC[C@H]2[C@@H]3CCC4=CC(=O)CCC4=C3C=C[C@@]21C [Altrenogest] | -1.52
C[N+]1(C)[C@@H]2C[C@@H](OC(=O)[C@H](CO)c3ccccc3)C[C@H]1[C@@H]1O[C@@H]12 [Methscopolamine] | 0.61
CC(=O)O[C@H]1C[C@@H]2CC[C@@H]3[C@H](CC[C@@]4(C)[C@H]3C[C@H]([N+]3(C)CCCCC3)[C@@H]4OC(C)=O)[C@@]2(C)C[C@@H]1[N+]1(C)CCCCC1 [Pancuronium dibromide] | 0.25
CC[C@@H](C(N)=O)N1CCCC1=O [Levetiracetam] | 0
Nc1nc(N)nc(NC2CC2)n1 [Cyromazine] | 0.89
COc1ccc2c(c1)[C@]13CCCC[C@@H]1[C@H](C2)N(C)CC3 [Dextromethorphan hydrobromide hydrate] | 0.26
CC(C)(O)C(Cl)(Cl)Cl [Chlorobutanol] | 0.13
CC(C)N(CCC(C(N)=O)(c1ccccc1)c1ccccn1)C(C)C (centres undefined) [Disopyramide] | -1.21
CN1[C@@H]2C[C@@H](OC(=O)[C@H](CO)c3ccccc3)C[C@H]1[C@@H]1O[C@@H]12 [Scopolamine HBr] | 0.09
CCN(C)C(=O)Oc1cccc([C@H](C)N(C)C)c1 [Rivastigmine Tartrate] | -0.19
C[C@@H]1CC[C@H]2[C@@H](C)C(=O)O[C@@H]3O[C@@]4(C)CC[C@@H]1[C@]32OO4 [Artemisinin] | 0.61
COc1ccc2[nH]cc(CCN)c2c1 [5-Methoxytryptamine] | 1.12
COc1ccc(C(CN(C)C)C2(O)CCCCC2)cc1 (centres undefined) [Venlafaxine] | 0.93
